Experimental data taken from PubChem BioAssay (NCATS).
Several values for one entry are separate records, joined by “and”; a condition that tells them apart may be missing. Equal entries are not always repeated. Inconclusive results are not listed. Activity calls are given as the source filed them. Unless noted, the call rests on the fitted dose curve; in most records, active means well fitted curve in the direction sought with a large enough effect; inconclusive means small, poorly fitted or top-dose-only effect, or another doubt; inactive means no such curve, though single readings can be large; an effect the other way counts as inactive or inconclusive.

Tests used:
[1] = AP1 Signaling Pathway (AID 357; active means well fitted curve in either direction with a large enough effect, not every such curve was filed as active;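 further: ME-180 reporter cells stimulated with EGF at its EC50 level; on the % scale 0 is the no-effect control and ±100 the full control effect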)
Outline: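 A ratiometric CCF4 readout (405 nm excitation; 460 and 530 nm emission) quantified AP-1-driven beta-lactamase in ME-180 cells after 5 h with compound and EC50 EGF; AC50 values were derived for activators and inhibitors.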

[2] = NFAT Signaling Pathway (AID 444; active means well fitted curve in either direction with a large enough effect, not every such curve was filed as active;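 further: carbachol stimulus at about its EC50 of 1 µM final; on the % scale 0 is the no-effect control and ±100 the full control effect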); conditions: Jurkat NFAT-bla M1, carbachol, beta-lactamase ratio, 5 h; at 17.2 µM (top of the series)
Outline: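 Read-out: CCF4 FRET ratio (460 nm/530 nm) after 1 h RT dye loading, used for %activity and AC50 from titration series. Cells: Jurkat NFAT-β-lactamase/M1 line, treated with compound plus 1 uM carbachol for 5 h, 37 °C.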

[3] = Stat Signaling Pathway (AID 446; active means well fitted curve in either direction with a large enough effect, not every such curve was filed as active;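 further: ME-180 cervical cancer cells given 40 pM IL-6 alongside compound; SIE-controlled beta-lactamase reporter measured as 460/530 nm FRET emission ratio; on the % scale 0 is the no-effect control and ±100 the full control effect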)
Outline: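 ME-180 SIE-bla cells; overnight plating; cpd + IL-6 40 pM, 5 h, 37 C; LiveBLAzer 2.5 h RT; 460/530 nm emission ratio. Normalized to 300 pM IL-6 and 125 nM JAK inhibitor controls.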

[4] = target: Glucocorticoid receptor (Homo sapiens) (UniProt P04150); assay: GR-EFC Redistribution (AID 451; calls by dose curve; further: potency means the concentration at half of the fitted maximal effect); conditions: CHO-K1 GR-EFC translocation, beta-gal luminescence, 2 h
Sequence of Glucocorticoid receptor (Homo sapiens) (P04150 whole entry, looked up, the tested form may be a part): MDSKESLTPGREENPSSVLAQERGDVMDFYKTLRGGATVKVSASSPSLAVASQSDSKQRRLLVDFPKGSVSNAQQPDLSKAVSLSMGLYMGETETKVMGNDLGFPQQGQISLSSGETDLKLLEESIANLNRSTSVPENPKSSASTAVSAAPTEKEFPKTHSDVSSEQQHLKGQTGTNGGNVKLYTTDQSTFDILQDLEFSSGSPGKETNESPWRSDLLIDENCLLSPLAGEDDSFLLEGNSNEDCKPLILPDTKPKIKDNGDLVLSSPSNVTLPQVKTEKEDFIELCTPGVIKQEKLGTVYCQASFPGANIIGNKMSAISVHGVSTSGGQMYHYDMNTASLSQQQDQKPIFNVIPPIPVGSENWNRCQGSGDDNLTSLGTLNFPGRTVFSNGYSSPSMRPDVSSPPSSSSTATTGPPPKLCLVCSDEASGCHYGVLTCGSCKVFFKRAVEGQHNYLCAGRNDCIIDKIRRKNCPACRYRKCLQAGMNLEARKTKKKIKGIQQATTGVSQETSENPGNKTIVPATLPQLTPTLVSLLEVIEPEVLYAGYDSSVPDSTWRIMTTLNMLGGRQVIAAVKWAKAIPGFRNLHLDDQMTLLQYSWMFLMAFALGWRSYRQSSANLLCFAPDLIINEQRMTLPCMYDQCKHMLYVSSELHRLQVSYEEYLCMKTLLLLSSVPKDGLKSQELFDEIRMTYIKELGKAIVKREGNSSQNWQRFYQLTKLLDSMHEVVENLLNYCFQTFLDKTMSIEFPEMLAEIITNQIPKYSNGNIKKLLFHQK
Outline: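 Translocation of GR-ED fusion to nuclear EA restores b-gal, read by luminescence after 1 h room-temperature detection. Engineered CHO-K1 biosensor cells, 1,000/well, exposed 2 h at 37 C to titrations up to 46 uM final.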

[5] = target: Mitogen-activated protein kinase 10 (Mus musculus) (UniProt Q61831); assay: JNK3 AlphaScreen Assay (AID 530; active means well fitted curve in either direction with a large enough effect, not every such curve was filed as active;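 further: kinase came from lysate of stimulated human HepG2 cells; signal reports phosphorylation of biotinylated GST-cJun 1-79 at Ser73 with 10 µM ATP; on the % scale 0 is the no-effect control and ±100 the full control effect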)
Outline: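 Compound titrations were preincubated 15 minutes at room temperature with substrate, antibody and pre-activated JNK3-containing HepG2 lysate. Reactions were started with 10 uM ATP and stopped with EDTA-containing bead buffer for AlphaScreen detection.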

[6] = target: 3',5'-cyclic-AMP phosphodiesterase 4B (Homo sapiens) (UniProt Q07343); assay: qHTS Assay for Inhibitors of PDE-IV (AID 607; active means well fitted activation curve with a large enough effect in the main read-out, with a control signal flat, not every such curve was filed as active; further: % of control where 0% means no effect)
Sequence of 3',5'-cyclic-AMP phosphodiesterase 4B (Homo sapiens) (Q07343 whole entry, looked up): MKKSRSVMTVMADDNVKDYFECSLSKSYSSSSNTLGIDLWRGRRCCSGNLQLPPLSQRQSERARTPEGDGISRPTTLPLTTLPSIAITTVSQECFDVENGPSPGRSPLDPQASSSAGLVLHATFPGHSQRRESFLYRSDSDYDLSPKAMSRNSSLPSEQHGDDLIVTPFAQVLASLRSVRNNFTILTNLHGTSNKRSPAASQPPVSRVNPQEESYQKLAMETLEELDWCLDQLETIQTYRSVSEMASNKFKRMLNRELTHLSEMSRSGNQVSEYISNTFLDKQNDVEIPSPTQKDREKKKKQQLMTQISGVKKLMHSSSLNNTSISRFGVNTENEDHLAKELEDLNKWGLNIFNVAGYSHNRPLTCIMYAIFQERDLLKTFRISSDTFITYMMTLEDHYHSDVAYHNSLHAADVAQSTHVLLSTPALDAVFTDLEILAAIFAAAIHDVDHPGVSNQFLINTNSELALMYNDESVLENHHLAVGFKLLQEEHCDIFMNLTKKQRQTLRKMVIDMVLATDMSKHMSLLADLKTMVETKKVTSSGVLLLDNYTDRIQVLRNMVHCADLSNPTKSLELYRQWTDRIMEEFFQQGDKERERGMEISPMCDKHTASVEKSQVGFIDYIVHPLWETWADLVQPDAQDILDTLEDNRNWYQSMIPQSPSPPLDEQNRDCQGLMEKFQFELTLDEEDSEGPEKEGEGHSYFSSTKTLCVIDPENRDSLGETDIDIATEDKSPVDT
Outline: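 ACTOne HEK293 cells carry a modified cAMP-gated CNG channel and express endogenous PDE4; plated 1000 cells/well, compounds up to 22.9 uM final. Membrane-potential dye fluorescence (ex 535/em 590) was read; parental cells received 10 uM forskolin + 100 uM RO 20-1724.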

[7] = target: Cytochrome P450 3A4 (Homo sapiens) (UniProt P08684); assay: qHTS Assay for Inhibitors and Substrates of Cytochrome P450 3A4 (AID 884); further: potency means the concentration at half of the fitted maximal effect; nearly all actives have a fitted effect of over 50% in size
Sequence of Cytochrome P450 3A4 (Homo sapiens) (P08684 whole entry, looked up): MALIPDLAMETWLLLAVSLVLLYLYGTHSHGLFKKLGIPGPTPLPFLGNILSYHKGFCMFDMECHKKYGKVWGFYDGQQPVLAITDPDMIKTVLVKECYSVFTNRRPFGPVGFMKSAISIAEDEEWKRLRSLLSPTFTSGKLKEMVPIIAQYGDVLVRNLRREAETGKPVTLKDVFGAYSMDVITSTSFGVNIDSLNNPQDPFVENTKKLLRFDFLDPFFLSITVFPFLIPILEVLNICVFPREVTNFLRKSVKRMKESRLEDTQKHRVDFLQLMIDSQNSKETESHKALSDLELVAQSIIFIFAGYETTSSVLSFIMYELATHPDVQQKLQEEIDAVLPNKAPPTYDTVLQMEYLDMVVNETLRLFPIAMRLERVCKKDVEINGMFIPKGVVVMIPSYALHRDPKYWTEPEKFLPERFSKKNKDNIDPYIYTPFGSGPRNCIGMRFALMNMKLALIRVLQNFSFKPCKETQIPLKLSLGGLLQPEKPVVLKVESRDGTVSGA
Outline: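 20 nM human CYP3A4 with 25 uM Luciferin-PPXE (at KM) in 200 mM KPO4, preincubated 10 min with compound; NADPH regeneration started a 60 min RT reaction. Luciferin detected by luminescence, normalized to 57 uM ketoconazole as full inhibition.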

[8] = target: Cytochrome P450 3A4 (Homo sapiens) (UniProt P08684); assay: qHTS Assay for Activators of Cytochrome P450 3A4 (AID 885); further: nearly all actives have a fitted effect of over 65% in size
Outline: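 20nM CYP3A4 + 25uM Luciferin-PPXE (=KM), 200mM KPO4; cpd 10 min RT; NADPH regen, 60 min RT; stop w/ detection buffer, 20 min; luminescence. Normalized to 57 uM ketoconazole.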

[9] = target: Cytochrome P450 2D6 (Homo sapiens) (UniProt P10635); assay: qHTS Assay for Inhibitors and Substrates of Cytochrome P450 2D6 (AID 891); further: potency means the concentration at half of the fitted maximal effect; nearly all actives have a fitted effect of over 60% in size
Sequence of Cytochrome P450 2D6 (Homo sapiens) (P10635 whole entry, looked up): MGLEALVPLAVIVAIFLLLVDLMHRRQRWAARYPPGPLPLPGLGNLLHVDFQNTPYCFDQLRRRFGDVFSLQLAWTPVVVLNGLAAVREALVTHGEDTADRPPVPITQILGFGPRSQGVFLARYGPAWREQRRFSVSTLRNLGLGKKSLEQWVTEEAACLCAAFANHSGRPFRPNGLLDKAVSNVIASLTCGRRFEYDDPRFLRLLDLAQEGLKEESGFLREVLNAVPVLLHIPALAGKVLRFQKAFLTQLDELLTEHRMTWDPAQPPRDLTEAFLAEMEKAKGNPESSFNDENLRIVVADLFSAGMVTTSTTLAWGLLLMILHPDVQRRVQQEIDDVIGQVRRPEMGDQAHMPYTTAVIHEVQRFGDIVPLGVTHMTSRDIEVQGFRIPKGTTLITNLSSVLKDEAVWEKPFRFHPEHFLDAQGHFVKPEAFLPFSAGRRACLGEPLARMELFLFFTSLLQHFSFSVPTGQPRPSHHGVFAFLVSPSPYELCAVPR
Outline: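 Human CYP2D6 (5 nM) with 30 uM Luciferin-ME EGE (at Km) in 100 mM KPO4, compound preincubated 10 min, then NADPH regeneration system for 60 min at room temperature. Luciferin read by luminescence; normalized to 1.43 uM quinidine.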

[10] = qHTS Assay for Lipid Storage Modulators (AID 1519; calls by dose curve); conditions: Drosophila S3 cells, BODIPY lipid droplet/cell ratio, laser cytometry, cells loaded with oleic acid
Outline: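 Cells seeded at 5,000 per well were treated with compounds over a concentration series and loaded with oleic acid (400 uM, as added). Lipid droplet fluorescence (488 nm excitation, 500-530 nm channel) was read by laser-scanning cytometry and normalized to 20 uM Triacsin C.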

[11] = target: Ubiquitin carboxyl-terminal hydrolase 1 (Homo sapiens) (UniProt O94782); assay: Inhibitors of USP1/UAF1: Pilot qHTS (AID 504865);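 further: rhodamine fluorescence freed from ubiquitin-rhodamine substrate followed over time; top concentration of the series differs between compounds; on the % scale 0 is the no-effect control and ±100 the full control effect; nearly all actives have a fitted effect of over 35% in size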
Sequence of Ubiquitin carboxyl-terminal hydrolase 1 (Homo sapiens) (O94782 whole entry, looked up): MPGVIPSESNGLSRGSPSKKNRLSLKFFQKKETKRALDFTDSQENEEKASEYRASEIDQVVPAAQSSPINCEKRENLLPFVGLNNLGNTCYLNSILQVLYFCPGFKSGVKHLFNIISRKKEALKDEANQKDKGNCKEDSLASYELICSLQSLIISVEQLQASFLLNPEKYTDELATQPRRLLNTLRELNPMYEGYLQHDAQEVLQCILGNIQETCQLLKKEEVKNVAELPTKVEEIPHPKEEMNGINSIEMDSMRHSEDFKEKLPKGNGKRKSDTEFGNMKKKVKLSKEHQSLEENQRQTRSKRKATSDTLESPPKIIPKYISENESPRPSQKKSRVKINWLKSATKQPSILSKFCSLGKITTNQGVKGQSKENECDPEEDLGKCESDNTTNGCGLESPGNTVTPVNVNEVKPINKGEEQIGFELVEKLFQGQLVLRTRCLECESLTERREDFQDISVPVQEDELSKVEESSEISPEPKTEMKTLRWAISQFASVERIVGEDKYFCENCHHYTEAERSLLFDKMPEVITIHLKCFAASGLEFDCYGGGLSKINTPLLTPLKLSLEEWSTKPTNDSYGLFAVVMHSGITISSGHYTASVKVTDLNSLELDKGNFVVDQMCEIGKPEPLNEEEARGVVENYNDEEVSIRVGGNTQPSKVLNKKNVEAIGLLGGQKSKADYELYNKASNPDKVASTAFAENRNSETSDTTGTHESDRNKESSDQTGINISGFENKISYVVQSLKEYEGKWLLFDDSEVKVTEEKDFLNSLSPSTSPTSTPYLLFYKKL
Outline: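 Deubiquitinase activity followed as kinetic rhodamine fluorescence release from 150 nM Ub-Rho. 1 nM USP1/UAF1 with compound, after 15 min room-temperature preincubation, in HEPES pH 7.8 buffer containing TCEP, EDTA, BSA and Tween-20.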

[12] = target: DNA dC->dU-editing enzyme APOBEC-3G (Homo sapiens) (UniProt Q9HC16); assay: qHTS for inhibitors of Vif-A3G interactions: Validation (AID 588379); further: 0% is about no effect
Sequence of DNA dC->dU-editing enzyme APOBEC-3G (Homo sapiens) (Q9HC16 whole entry, looked up): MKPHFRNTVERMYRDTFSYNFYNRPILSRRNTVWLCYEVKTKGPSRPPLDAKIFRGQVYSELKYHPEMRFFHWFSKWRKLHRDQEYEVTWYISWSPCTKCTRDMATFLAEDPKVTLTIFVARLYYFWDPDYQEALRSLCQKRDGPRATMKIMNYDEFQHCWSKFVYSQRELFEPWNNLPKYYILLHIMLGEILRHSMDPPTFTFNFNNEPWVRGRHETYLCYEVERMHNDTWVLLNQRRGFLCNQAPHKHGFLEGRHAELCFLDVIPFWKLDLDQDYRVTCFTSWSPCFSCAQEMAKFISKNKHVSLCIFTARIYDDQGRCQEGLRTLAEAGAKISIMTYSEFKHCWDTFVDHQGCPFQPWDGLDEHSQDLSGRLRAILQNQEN
Outline: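 HeLa cells stably expressing Vif and A3G-eYFP, 700 cells/well, incubated overnight at 37 deg C, then exposed to compound overnight at 37 deg C. Inhibition of Vif-mediated degradation read as increased yellow fluorescence (Ex 488/Em 500-530) by laser-scanning cytometry.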

[13] = system: Zika virus NS2B-NS3 protease (linked construct); assay: Primary screen NINDS Rhodamine qHTS for Zika virus inhibitors (AID 1347160); further: on the % scale 0 is the no-effect control and ±100 the full control effect; nearly all actives have a fitted effect of over 55% in size
Outline: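 Purified linked NS2B-NS3 protease (NS2B hydrophilic domain joined to NS3 protease by flexible linker), 25 nM in 10 mM Tris-HCl pH 8.0, 0.01% Tween 20. Compounds titrated, 15 min preincubation at room temperature; 1.5 microM Rhodamine110 substrate, FITC fluorescence change over 15 min.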

[14] = OV-KATE Cancer Cell Toxicity qHTS against the NCATS CANVASS Library (AID 1347345); further: on the % scale 0 is the no-effect control and ±100 the full control effect
Outline: (§1)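 1000 cells/well seeded and rested 4 h at 37 °C before pin transfer of compounds in an 11-pnt series. Exposure 72 h at 37 °C/5% CO2; viability by CellTiter-Glo luminescence after 15 min at room temperature.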

[15] = UWB1.289 Cancer Cell Toxicity qHTS against the NCATS CANVASS Library (AID 1347347); further: on the % scale 0 is the no-effect control and ±100 the full control effect; nearly all actives have a fitted effect of over 60% in size
Outline: as §1

[16] = OV-SAHO Cancer Cell Toxicity qHTS against the NCATS CANVASS Library (AID 1347348); further: on the % scale 0 is the no-effect control and ±100 the full control effect; nearly all actives have a fitted effect of over 55% in size
Outline: as §1

[17] = U-118MG Cancer Cell Toxicity qHTS against the NCATS CANVASS Library (AID 1347351); further: on the % scale 0 is the no-effect control and ±100 the full control effect
Outline: as §1

[18] = COV-362 Cancer Cell Toxicity qHTS against the NCATS CANVASS Library (AID 1347352); further: on the % scale 0 is the no-effect control and ±100 the full control effect
Outline: (§2)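 Luminescent ATP read-out (CellTiter-Glo, 15min at room temperature) measures survival after cells face an 11-point compound series for 72 hours at 37 degrees C/5% CO2.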

[19] = A2780 Cisplatin Sensitive Ovarian Cancer Cell Toxicity qHTS against the NCATS CANVASS Library (AID 1347353); further: nearly all actives have a fitted effect of over 60% in size
Outline: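 Luminescent ATP content (ATPLite, 10 min at room temperature) served as the read-out after cells had been exposed to compounds for 72 hours at 37 °C. Dosing followed an 11-point concentration series.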

[20] = UWB1.289-WTBRCA1 Cancer Cell Toxicity qHTS against the NCATS CANVASS Library (AID 1347354)
Outline: as §2

[21] = HEK-293 Cancer Cell Toxicity qHTS against the NCATS CANVASS Library (AID 1347355); further: on the % scale 0 is the no-effect control and ±100 the full control effect; nearly all actives have a fitted effect of over 65% in size
Outline: as §2

[22] = HPAF-II 24hr Apoptosis Induction qHTS against the NCATS CANVASS Library (AID 1347356); further: 0% is about no effect
Outline: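 Luminescent caspase-3/7 signal (DEVD substrate, Caspase-Glo) served as read-out, taken 15 min after reagent addition to HPAF-II cells exposed 24 h to compounds.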

[23] = HEK293 24hr Apoptosis Induction qHTS against the NCATS CANVASS Library (AID 1347359); further: 0% is about no effect
Outline: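 Caspase-3/7 activation measured as luminescence from the DEVD-based Caspase-Glo reagent, 15 min at room temperature, following 24-hour compound treatment of HEK293 cells.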

CN(C)Cc1c[nH]c2ccccc12
-14%: max response ([10]; measured here: cell count channel max response) | max response ([10]; measured here: lipid channel max response)
inactive: outcome [1] | activity change, negative = inhibition [2] 1.81% | outcome [3] | Potency [4] > 20.6 µM and > 46 µM | outcome [5] | Potency [6] | Potency [8] | activity change, negative = inhibition ([10]; at 25.7 µM (top of the series)) -1.33% | Potency [11] | Potency [12] | Potency [13] | Potency [14] | Potency [15] | Potency [16] | Potency [17] | Potency [18] | Potency [19] | Potency [20] | Potency [21] | outcome [22] | Potency [23]
active: Potency [7] 15.8 µM | Potency [9] 158 nM and 10 µM
